Assay results from paper PMC4336329 (PLoS ONE, 2015).
Out of some 310,000 compounds screened, about 14,000 (4.5%) showed an effect of 50% or more. Effects have a minus sign here. Only a selection was taken, and strong results are over-represented in it overall.

Biological target: human ether-à-go-go-related gene (hERG) potassium channel (human, UniProt Q12809)
Experiment: primary screen, population patch clamp on CHO cells stably expressing hERG; higher = less effect of the substance
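Note: peak tail current of the secondary pulse compared with the same well before compound.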

Sequence of human ether-à-go-go-related gene (hERG) potassium channel (Q12809 whole entry, looked up): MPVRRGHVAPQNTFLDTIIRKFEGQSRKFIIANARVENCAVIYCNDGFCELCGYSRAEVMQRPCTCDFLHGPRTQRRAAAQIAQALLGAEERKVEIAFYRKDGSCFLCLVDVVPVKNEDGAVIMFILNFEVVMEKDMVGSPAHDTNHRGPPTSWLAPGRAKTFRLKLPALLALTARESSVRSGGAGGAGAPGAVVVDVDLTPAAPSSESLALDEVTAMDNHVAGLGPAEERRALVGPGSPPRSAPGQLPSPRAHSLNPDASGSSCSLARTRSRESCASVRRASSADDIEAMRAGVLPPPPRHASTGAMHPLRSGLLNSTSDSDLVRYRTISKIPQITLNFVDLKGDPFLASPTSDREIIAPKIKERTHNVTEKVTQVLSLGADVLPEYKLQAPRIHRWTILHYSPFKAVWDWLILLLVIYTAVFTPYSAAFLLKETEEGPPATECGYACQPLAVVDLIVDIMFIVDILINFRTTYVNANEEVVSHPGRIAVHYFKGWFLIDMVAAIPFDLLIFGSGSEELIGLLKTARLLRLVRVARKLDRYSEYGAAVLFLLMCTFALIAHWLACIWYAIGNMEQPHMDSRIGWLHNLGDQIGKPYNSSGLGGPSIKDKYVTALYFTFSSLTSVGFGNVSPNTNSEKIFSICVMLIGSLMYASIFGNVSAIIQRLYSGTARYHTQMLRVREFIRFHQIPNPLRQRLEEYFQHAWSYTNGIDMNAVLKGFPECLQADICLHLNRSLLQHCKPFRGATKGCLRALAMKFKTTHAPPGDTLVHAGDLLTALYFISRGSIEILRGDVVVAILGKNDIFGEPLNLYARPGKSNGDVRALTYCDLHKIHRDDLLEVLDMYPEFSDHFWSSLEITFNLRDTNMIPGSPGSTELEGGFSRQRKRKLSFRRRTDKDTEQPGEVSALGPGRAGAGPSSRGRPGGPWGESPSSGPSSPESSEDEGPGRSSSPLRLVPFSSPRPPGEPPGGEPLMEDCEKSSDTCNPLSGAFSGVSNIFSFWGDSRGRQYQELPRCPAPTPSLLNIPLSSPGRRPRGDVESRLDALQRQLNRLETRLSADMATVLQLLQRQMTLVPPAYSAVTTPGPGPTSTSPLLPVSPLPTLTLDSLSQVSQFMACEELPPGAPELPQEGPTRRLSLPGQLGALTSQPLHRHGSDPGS

Compound | hERG current change (%, negative = inhibition) at 10uM [%]
CSc1ccc(CN2CCN(C(=O)Cc3ccccc3)CC2)cc1 | -12.1
CCO[C@H]1OC(C(=O)Nc2ccccc2)=C[C@@H](C2CC2)[C@@H]1CCCO | 1.16
Cc1ccc(N(CC(=O)NC2CCCC2)C(=O)CCC(=O)Nc2nc(C)cs2)cc1 | -11.9
COc1cc(C2C(C(=O)c3ccco3)=C(O)C(=O)N2CC2CCCO2)ccc1O (stereo not shown) | 2.25
N#CCSc1nc(-c2ccccc2)nc2ccccc12 | 7.83
CCCCNC(=O)Cn1nc(-c2ccc(C)cc2)ccc1=O | -1.13
Cc1cccc(NC(=O)CSc2nnc(C3CC3)n2CC2CCCO2)c1 (stereo not shown) | -14.9
CCn1c(CNC(=O)COc2ccc(C(C)C)cc2)nnc1SCC(=O)NC1CCCCC1C (stereo not shown) | -16.8
Cc1ccc(/C(N)=N/OC(=O)CSc2ccccc2)cc1 | -5.49
O=C1CCCC/C1=C/NCc1ccc(F)cc1 | 6.07
CC(=O)N1CCN(CC(O)COc2ccc(OCc3ccccc3)cc2)CC1 (stereo not shown) | -17.7
CC/C(=N\N=C1\SC(C)C(=O)N1Cc1ccco1)c1ccccc1 (stereo not shown) | 4.18
Clc1ccc(C2[C@H]3CN(CC4CCCCC4)[C@H](c4ccccc4)C34CC2(c2cccnc2)C4)cn1 (stereo partly shown) | -26.1
COc1ccc(Nc2nc(NCCCN3CCOCC3)nc(N)c2[N+](=O)[O-])cc1 | -22
COc1ccc(C(=O)N2CCC(C(=O)c3ccc(F)cc3)CC2)cc1 | -70.2
Cc1csc2nc(CSc3nc4ccccc4o3)c(Br)n12 | 7.03
CC(OC(=O)c1nc(-c2ccccc2)n(-c2ccccc2)n1)C(=O)Nc1cc(Cl)cc(Cl)c1 (stereo not shown) | -6.35
CCCCNC(=O)c1cn(C)c2ccc(S(=O)(=O)N3CCCC3)cc2c1=O | 12.6
CC(C)CCNC(=O)C(c1ccncc1)N(Cc1cccs1)C(=O)Cn1nnc(-c2ccc(F)cc2)n1 (stereo not shown) | -8.51
CCC(Cc1ccccc1)NC(=O)CN(C)S(=O)(=O)c1ccc2c(c1)c(=O)n(C)c(=O)n2C (stereo not shown) | -23.5
Cc1ccc(C)c(N2CCN(C(=O)COc3cc(=O)n(C)c4ccccc34)CC2)c1 | -32.3
Cc1ccc(C(=O)COc2cc(O)c3c(=O)cc(-c4ccccc4)oc3c2)cc1 | 24.6

Compound | hERG current change (%, negative = inhibition) at 10uM [%]
CCC1Oc2ccc(C)cc2N(CC(=O)NCCCN2CCCC2)C1=O (stereo not shown) | -34.7
COc1ccc2nc(N3CCCC(C(=O)NCCCN4C(C)CCCC4C)C3)sc2c1 (stereo not shown) | -34.1
O=C(N/C(=C\c1ccc(Br)cc1)C(=O)N1CCOCC1)c1ccc([N+](=O)[O-])cc1 | -75.5
CN(C(=O)c1cc2c(s1)-c1ccccc1S(=O)(=O)C2)c1ccccc1 | -0.0159
COc1ccc2c(c1)O[C@@H](c1cccc(C(F)(F)F)c1)[C@H](OC(=O)NCCc1ccc(OC)c(OC)c1)C2=O | -0.231
CCOC(=O)C1CCN(Cc2ccc(OC)cc2OC)CC1 | -45.2
Cc1cc(C)c2cc(C#N)c(NCCCNC(=O)CCC(=O)O)nc2c1 | 12.2
CC(C)N(CCNCC(O)COc1ccc(C(C)(C)c2ccccc2)cc1)C(C)C.O=C(O)C(=O)O (stereo not shown) | -79
O=C(Nc1ccc(-c2nnn(CC(=O)N3CCN(C(=O)c4ccco4)CC3)n2)cc1)c1ccccc1F | -53.2
Nc1ncc(CN2CCCC(C(=O)Nc3ccc(-c4ccco4)cc3)C2)cn1 (stereo not shown) | -17.8
Cc1ccc2nc(N3CCN(C(=O)c4ccco4)CC3)sc2c1 | -32
CCOC(=O)C1(CCOc2ccccc2)CCN(Cc2ccc3nonc3c2)CC1 | -17
CSc1ccc(CN2CCN(C3CCCC3)C(CCO)C2)cc1 (stereo not shown) | -53.8
Cc1cc(C(=O)Nc2cccc(C)c2C)n(-c2ccccc2)n1 | -11.7
c1ccc(CCC2CCCCN2Cc2cn[nH]c2-c2cc3ccccc3o2)nc1 (stereo not shown) | -74.9
OC(CCc1ccncc1)COc1ccccc1 (stereo not shown) | 3.52
Cl.OC1(c2ccc3ccccc3c2)CCN(Cc2ccccc2)C1 (stereo not shown) | -57.1
COc1ccc(C2SCC(=O)N2CCc2ccc(OC)c(OC)c2)cc1 (stereo not shown) | -31.3
CC(=O)c1cnc2nc(SCc3ccccc3)nn2c1C | 0.852
Cc1ccn2c(=O)c(NC(=O)c3ccc(Br)o3)c(C)nc2c1 | 8.18
O=C(CCN1C(=O)[C@@H]2Cc3ccccc3CN2C1=O)N[C@@H](Cc1ccccc1)C(=O)O | 8.75
COc1ccccc1NC(=O)CCN1C(=O)/C(=C/c2cc(OC)c(OC)c(OC)c2)SC1=S | 13.8

Compound | hERG current change (%, negative = inhibition) at 10uM [%]
CSc1ncccc1C(=O)Nc1nccs1 | -22.8
O=C(c1ccccc1)N1CCN(c2ccc(Cl)cc2)CC1 | -25.1
CCOc1cc(C2Nc3ccccc3C(=O)N2c2ccccc2)c(Br)cc1OCC(=O)O (stereo not shown) | -53.8
OC(COc1ccc(F)cc1Cl)CN1CCc2ccccc2C1 (stereo not shown) | -41.7
COc1ccc(-c2nnc(NC(=O)c3ccc(S(=O)(=O)N(C)CC4CCCO4)cc3)o2)c(OC)c1 (stereo not shown) | 10.3
Cc1ccc(NC(=O)/C(=C/c2cccc([N+](=O)[O-])c2)NC(=O)C2CCCCC2)c(C)c1 | -18.7
COc1ccc(-c2nn(CCC#N)cc2C(=O)Nc2cccc([N+](=O)[O-])c2)cc1OC | -57.9
O=C(NCCc1ccc(Cl)cc1)C1CCCN(c2ncnc3c2nc2n3CCCCC2)C1 (stereo not shown) | -57.2
CCCCCC/C=C/c1ccc([C@H]2[C@H]3C=CC[C@@H](C)[C@@H]3C(=O)N2Cc2ccccc2)c(F)c1 | 4.76
CCCCN1C(=O)/C(=C2/Sc3ccc(OC)cc3N2CC)SC1=S | 25.5
O=C(CCS(=O)(=O)c1ccc(Cl)cc1)N1CCN(c2ccccc2F)CC1 | -12.2
CCOc1ccc2nc(N3CCCC(C(=O)NCCCN4C(C)CCCC4C)C3)sc2c1 (stereo not shown) | -54.7
O=C(O)CCCCCN1C(=O)C(O)=C(C(=O)/C=C/c2ccccc2)C1c1ccc2c(c1)OCO2 (stereo not shown) | 1.89
CCOC(=O)COc1ccc(S(=O)(=O)N2CCN(c3ccc(OC)cc3)CC2)cc1 | 0.759
CC1=NN(C(C#N)c2ccc(F)cc2)C(c2ccccc2)C1 (stereo not shown) | 4.44
CC1(C)Cc2cccc(OCC(=O)OCC(=O)c3ccccc3)c2O1 | 1.43
Cc1nc2sc(C(c3cccs3)N3CCN(c4ccccc4)CC3)c(O)n2n1 (stereo not shown) | -9.85
Cc1ccc(S(=O)(=O)N(C)C)cc1NC(=O)C(C)N(C)CCOc1ccc(Cl)cc1 (stereo not shown) | -26.7
COc1ccc(COCC(O)CN2CCC(CN3C(=O)c4cccc5cccc(c45)C3=O)CC2)cc1OC.Cl (stereo not shown) | -71.5
CC1CCCN(CCC(=O)c2ccc(Br)cc2)C1.Cl (stereo not shown) | -64.4
CCN1CCN(Cc2ccc(NC(=O)c3ccc(C)c(NC(=O)c4csc(-c5ccncc5)n4)c3)cc2C(F)(F)F)CC1 | 7.22
CCOC(=O)C1(CCOc2ccccc2)CCN(Cc2cccc3nonc23)CC1 | -28.6

Compound | hERG current change (%, negative = inhibition) at 10uM [%]
Cl.NCCSC1CC(=O)N(c2ccc(F)cc2)C1=O (stereo not shown) | 17
COc1ccc(C)cc1NC(=O)COCC(=O)O | -8.48
N#C/C(=C\c1cccnc1)c1ccccc1[N+](=O)[O-] | 4.04
O=C(NC1CCCC1)C(c1ccncc1)N(C(=O)c1csnn1)c1ccc(Cl)cc1 (stereo not shown) | -10.4
CCOC(=O)C1(CCc2ccccc2)CCN(Cc2cccc3nccnc23)CC1 | -60.5
CCn1c(=S)sc2c(=O)n(CC(=O)Nc3cccc(Cl)c3)c(C)nc21 | 6.27
O=C(CN1CCC(n2cnc3cc(F)ccc32)CC1)Nc1ccccc1Br | -87.8
CC(C)(C)OC(=O)N1CCC[C@H]1C(=O)Nc1ccc(Br)cc1 | 13.5
CCN(CC)S(=O)(=O)c1ccc(C)c(NC(=O)CNCc2ccccc2OC)c1.O=C(O)C(=O)O | -37.7
Cc1ccc(NC(=O)N2CCN(Cc3ccc4c(c3)OCO4)CC2)cc1 | -33.8
COc1ccc(-n2nnc3c(SCC(=O)Nc4ccc5c(c4)OCCO5)ncnc32)cc1 | 0.643
CC(=O)N(C)c1ccc(NC(=S)Nc2cccc3ccccc23)cc1 | 3.38
COc1cc(CN2CCCC(C(=O)N3CCc4ccccc4C3)C2)cc(OC)c1OC (stereo not shown) | -62
COc1ccccc1N1CCN(C(=O)c2ccc(-c3ccc(Cl)cc3)o2)CC1 | -7.22
CC(C)=CCN1CCN(Cc2cn(C(C)C)c3ccccc23)CC1CCO (stereo not shown) | -10.5
NC(=O)c1ccc(NC(=O)CN2CCN(c3ccc(Cl)cc3)CC2)cc1 | -51.3
CCC(=O)c1ccc(OCC(O)CN2CCN(c3cccc(C(F)(F)F)c3)CC2)cc1 (stereo not shown) | -55.2
NC(=O)c1ccc(SCC(=O)OCC(=O)N2CCN(C(=O)c3ccco3)CC2)c([N+](=O)[O-])c1 | 23.3
Cc1cc(CN(C)C(=O)c2ccc3nc(Cc4ccccc4F)oc3c2)on1 | -5.71
Fc1ccc2[nH]c3c(NCCN4CCOCC4)ncnc3c2c1 | -16.8
Cl.O=C(COc1ccccc1)N1CCN(CC(O)COc2ccccc2)CC1 (stereo not shown) | -50.8
Cc1ccc(SCc2cc(=O)[nH]c(N3CCCCC3)n2)cc1 | -8.62
